Inconclusive results are not listed. The source made the active and inactive calls. Calls follow the shape of the full dose curve.
Assay: Primary qHTS for inhibitors of MERS-S pseudo-typed particle cell entry (AID 1479149); also: nearly all actives have a fitted effect of over 60% in size
Conditions: MERS-S pseudotyped particle entry, luciferase; series mostly up to 57.1 µM; activity change, negative = inhibition: at the top concentration
% is scaled to controls: 0 for no effect and ±100 for the full control effect.

Structure (SMILES)	outcome	activity change, negative = inhibition
Nc1ccc(S(=O)(=O)Nc2ccccn2)cc1	inactive	–
O=S(=O)(O)c1ccc2nc(-c3ccccc3)[nH]c2c1	inactive	–
CC(CN(C)C)C(C)(O)Cc1ccc(Cl)cc1 (stereo unspecified)	inactive	–
CO[C@@]1(NC(=O)Cc2cccs2)C(=O)N2C(C(=O)O)=C(COC(N)=O)CS[C@@H]21	inactive	–
Nc1ncnc2c1ncn2[C@@H]1O[C@H](CO)[C@@H](O)[C@H]1O	inactive	–
C[C@@H]1[C@H](O)[C@@H](C)/C=C/C=C\C=C\C=C\C=C\C=C\C=C\[C@H](O[C@@H]2O[C@H](C)[C@@H](O)[C@H](N)[C@@H]2O)C[C@@H]2O[C@](O)(C[C@@H](O)C[C@@H](O)[C@H](O)CC[C@@H](O)C[C@@H](O)CC(=O)O[C@H]1C)C[C@H](O)[C@H]2C(=O)O (stereo in doubt)	inactive	–
CC(=O)CC/C=C(\C)CC/C=C(\C)CC/C=C(\C)CCC=C(C)C	inactive	–
CC(C)OC(=O)OCOP(=O)(CO[C@H](C)Cn1cnc2c(N)ncnc21)OCOC(=O)OC(C)C	–	-88.2% (inactive)
Cc1c(F)c(N2CCNC(C)C2)cc2c1c(=O)c(C(=O)O)cn2C1CC1 (stereo unspecified)	–	-25.7% (inactive)
O=S(=O)(O)c1ccc(O)cc1	inactive	–
N#Cc1ccc(C(c2ccc(C#N)cc2)n2cncn2)cc1	inactive	–
O=c1[nH]c(=O)n([C@H]2CCCO2)cc1F	inactive	–
Cc1nnc(NS(=O)(=O)c2ccc(N)cc2)s1	–	2.31% (inactive)
COc1ccc2cccc(CCNC(C)=O)c2c1	inactive	–
O=C(O)Cc1sc(-c2ccccc2)nc1-c1ccc(Cl)cc1	inactive	–
O=C(CO)[C@@H](O)[C@H](O)[C@@H](O)CO	inactive	–

— PubChem BioAssay (NCATS)
